We go through 9 compounds from PubChem BioAssay (NCI).

This is part of a sample that, as a whole, favours compounds with a hit. Of some 83,000 tested, about 20% had one in any assay.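 The endpoint reported here, percent growth, reads 100 for growth as untreated, 0 for no net growth and -100 for all cells dead.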 Unmarked numbers belong to inactive results. Calls of active or inactive are those of the source. How the source made its calls: active means growth percent below 10; inactive means the rest.

Test systems include SR leukemia; RPMI-8226 leukemia; OVCAR-5 ovarian; OVCAR-4 ovarian; SK-OV-3 ovarian; OVCAR-3 ovarian; HS 578T breast; NCI/ADR-RES ovarian; T-47D breast; BT-549 breast; MDA-MB-435 melanoma; SW-620 colon; MCF7 breast; HCT-116 colon; HCC-2998 colon; KM12 colon; OVCAR-8 ovarian; IGROV1 ovarian.
Experiment in all cases: NCI-60 one-dose screen, 48 h (100 = growth as untreated, 0 = no growth, -100 = all killed)
Conditions in all cases: 10 µM unless noted

Take `COc1cc2nc(SCc3cc(OC)c(OC)c(OC)c3)n(Cc3ccccc3)c(=O)c2cc1OC`: the growth in the assay with SR leukemia is 6.25% (active); in the assay with RPMI-8226 leukemia it was 54.8%; in the assay with OVCAR-5 ovarian, 53.7%; in the assay on OVCAR-4 ovarian it was 44.2%; with SK-OV-3 ovarian it was 29.8%; in the assay on OVCAR-3 ovarian, 6.2% (active). The growth in the assay with HS 578T breast was 26.7%; in the assay with NCI/ADR-RES ovarian it was -15.8% (active); with T-47D breast, 35.9%; with BT-549 breast, 16.8%; in the assay with MDA-MB-435 melanoma, -20.3% (active); in the assay with SW-620 colon it was 33.5%. For the same compound, the growth in the assay on MCF7 breast is 10.1%; in the assay with HCT-116 colon, 14.7%; in the assay on HCC-2998 colon, 40.9%; in the assay with KM12 colon, 15.4%.
Take `COc1cccc2cc(-c3cc4ccccc4[nH]3)c(=NC(=O)c3ccc(Cl)cc3)oc12`: the growth in the assay with SR leukemia is 62.7%; in the assay on RPMI-8226 leukemia it was 76.1%; in the assay with OVCAR-8 ovarian, 53.8%; in the assay on OVCAR-5 ovarian, 85.9%; with OVCAR-4 ovarian, 66.8%; in the assay with IGROV1 ovarian, 53.7%. Further, the growth with OVCAR-3 ovarian is 67%; in the assay on HS 578T breast it was 70.8%; in the assay on NCI/ADR-RES ovarian it was 53%; in the assay with BT-549 breast it was 62.7%; in the assay on MDA-MB-435 melanoma, 33.1%; in the assay with SW-620 colon it was 7.3% (active). Besides, the growth in the assay on MCF7 breast is 73.5%; in the assay on HCT-116 colon, 26.9%; in the assay with HCC-2998 colon, 75.7%; with KM12 colon it was 33.9%.
As to `COc1cccc2cc(-c3cc4ccccc4[nH]3)/c(=N/C(=S)Nc3ccccc3)oc12`, the growth in the assay with SR leukemia is 104%; in the assay on RPMI-8226 leukemia, 131%; in the assay with OVCAR-8 ovarian, 66.2%; with OVCAR-5 ovarian, 89.6%; in the assay on OVCAR-4 ovarian, 40.7%; in the assay with IGROV1 ovarian, 58.1%. Also, the growth was 80.5% in the assay on OVCAR-3 ovarian; 25.1% in the assay with HS 578T breast; 51.4% in the assay on NCI/ADR-RES ovarian; 95.2% in the assay with BT-549 breast; 87.9% in the assay with MDA-MB-435 melanoma; 74.1% in the assay with SW-620 colon. Also, the growth in the assay with MCF7 breast was 79.5%; with HCT-116 colon it was 59.6%; in the assay on HCC-2998 colon it was 82.6%; with KM12 colon it was 88.3%.
Take `COC(=O)c1cc(-c2cccs2)c(C#N)c(N)c1C#N`: the growth in the assay with SR leukemia is 94.5%; with RPMI-8226 leukemia, 99.7%; with OVCAR-8 ovarian, 98.9%; with OVCAR-5 ovarian, 105%; with SK-OV-3 ovarian it was 101%; with IGROV1 ovarian, 94.2%. For the same compound, the growth in the assay on OVCAR-3 ovarian is 108%; with HS 578T breast, 102%; in the assay with NCI/ADR-RES ovarian it was 106%; in the assay on T-47D breast, 69.1%; in the assay on BT-549 breast, 107%; in the assay with MDA-MB-435 melanoma, 104%. Also, the growth with SW-620 colon was 102%; with MCF7 breast it was 67.7%; with HCT-116 colon it was 95.5%; in the assay with HCC-2998 colon it was 106%; in the assay with KM12 colon, 108%.
For `COc1cc2c3c(c(=O)oc2cc1OS(=O)(=O)c1ccc(C(F)(F)F)cc1)CCCCC3`, the growth in the assay on SR leukemia is 58.6%; with RPMI-8226 leukemia it was 84.8%; in the assay with OVCAR-8 ovarian, 93.8%; with OVCAR-5 ovarian it was 79.6%; with SK-OV-3 ovarian, 83%; with IGROV1 ovarian it was 86.7%. The growth in the assay with OVCAR-3 ovarian is 87.9%; in the assay on HS 578T breast it was 56.4%; with NCI/ADR-RES ovarian it was 76.3%; in the assay with T-47D breast, 80.9%; in the assay on BT-549 breast, 75.4%; with MDA-MB-435 melanoma, 91.6%. Besides, the growth is 102% with SW-620 colon, 66.6% in the assay on HCT-116 colon, 97.6% with HCC-2998 colon and 92.1% in the assay with KM12 colon.
For the compound `COc1ccc(/C=c2\sc3n(c2=O)C2C(NN=3)N(C)C(=O)N2C)cc1` (stereo not given), the growth in the assay with SR leukemia is -10.6% (active); in the assay on RPMI-8226 leukemia it was 20.3%; in the assay on OVCAR-8 ovarian, 35%; with OVCAR-5 ovarian, 54.9%; with OVCAR-4 ovarian, 51.2%; in the assay on OVCAR-3 ovarian, -3.86% (active). The growth in the assay with HS 578T breast was 8.08% (active); in the assay on NCI/ADR-RES ovarian it was 10.4%; with BT-549 breast, 75.3%; in the assay with MDA-MB-435 melanoma, -60.6% (active); in the assay with SW-620 colon, 23.5%; in the assay with MCF7 breast, 22.7%. Also, the growth is 22.5% in the assay with HCT-116 colon, 54.9% in the assay on HCC-2998 colon and 22.8% in the assay with KM12 colon.
Consider `CC(C)(C)c1ccc(S(=O)(=O)Oc2ccc3c4c(c(=O)oc3c2)CCCCC4)cc1`, for which the growth is 31.4% in the assay on SR leukemia; 40.4% in the assay on RPMI-8226 leukemia; 77.2% in the assay with OVCAR-8 ovarian; 70% in the assay with OVCAR-5 ovarian; 71.4% with SK-OV-3 ovarian; 68.6% in the assay on IGROV1 ovarian. For the same compound, the growth in the assay with OVCAR-3 ovarian is 52.7%; in the assay with HS 578T breast it was 40%; in the assay on NCI/ADR-RES ovarian, 20.1%; with T-47D breast it was 45.9%; in the assay with BT-549 breast, 46.6%; with MDA-MB-435 melanoma it was 11.9%. In addition, the growth is 55.2% with SW-620 colon; 32.3% with MCF7 breast; 36.6% in the assay with HCT-116 colon; 74.5% in the assay with HCC-2998 colon; 55.1% in the assay with KM12 colon.
As to `c1ccn2nnnc2c1`, the growth with SR leukemia was 96.5%; in the assay with RPMI-8226 leukemia, 102%; in the assay with OVCAR-8 ovarian, 105%; in the assay on OVCAR-5 ovarian it was 105%; with OVCAR-4 ovarian, 103%; with IGROV1 ovarian it was 113%. Also, the growth in the assay with OVCAR-3 ovarian was 70.6%; with HS 578T breast it was 105%; in the assay with NCI/ADR-RES ovarian, 102%; in the assay with BT-549 breast, 67.2%; with MDA-MB-435 melanoma it was 99.5%; in the assay with SW-620 colon, 106%. For the same compound, the growth was 93.1% in the assay on MCF7 breast, 87.5% with HCT-116 colon, 91.6% with HCC-2998 colon and 99.5% with KM12 colon.
On to `CCN1C(=O)N(CC)C2Nn3c(s/c(=C\c4cccc(F)c4)c3=O)=NC21` (stereo not given), for which the growth in the assay with SR leukemia was 36.2%; in the assay on RPMI-8226 leukemia it was 90.7%; with OVCAR-8 ovarian, 77.4%; with OVCAR-5 ovarian it was 86.8%; in the assay on OVCAR-4 ovarian, 67.5%; in the assay on IGROV1 ovarian, 84.8%. Further, the growth is 43% in the assay on OVCAR-3 ovarian; 75.5% with HS 578T breast; 30.6% with NCI/ADR-RES ovarian; 80.4% in the assay on BT-549 breast; 5.47% (active) in the assay with MDA-MB-435 melanoma; 57.4% in the assay on SW-620 colon. The growth in the assay with MCF7 breast is 54.7%; in the assay with HCT-116 colon, 45.4%; with HCC-2998 colon it was 98.7%; with KM12 colon, 49.1%.
